# KKLEB tox = CF airway cell cytotoxicity counter-screen | actives 0.36% (n = 360,000) | KKLEB CF airway cells viability, ATPlite luminescence, overnight; stronger effect = lower value; cells stimulated with P. aeruginosa culture filtrate | activity change (cytotoxicity), % at 5 µM | AID 602141;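 active = corrected activity change at or below -50% at 5 µM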
# CF NFkB block = blocks PAF-induced NF-kB reporter in cystic fibrosis cells. inhibition, % at 5 µM. KKLEB NF-kB-GFP reporter, GFP fluorescence overnight. actives 0.86% (n = 360,000). AID 588850;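 active = at least 50% inhibition at 5 µM, scaled per plate between neutral and stimulator controls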;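 note: PAF is a Pseudomonas aeruginosa culture filtrate used as stimulus; plate controls were PAF-stimulated DMSO wells for no effect and unstimulated DMSO wells for full effect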
# TRAIL sens C8 = caspase-8 TRAIL sensitization. inhibition (viability loss, TRAIL sensitization), % at 10 µM. actives 1% (n = 360,000). NB7+C8 cells + TRAIL, ATPlite viability luminescence. AID 624354;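 active = compounds causing at least 50% loss of cell viability in the single-dose screen, relative to plate controls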
# PPC-1+TRAIL kill = compounds killing PPC-1 cancer cells with TRAIL present (potentiator screen, no TRAIL-free arm) | PPC-1 cells + TRAIL, ATPLite viability luminescence | actives 0.41% (n = 220,000) | cell killing (% activity), % at 4 µM or 5 µM;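 active = cell killing above 50% in the first pass at 4 µM, then a duplicate retest at 5 µM averaging 50% or more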;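 note: plate controls were cells with TRAIL plus DMSO for no effect and medium-only wells lacking cells for full effect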
# HIF-2a block = inhibitors of HIF-2a | AID 624352 | 786-0 RCC cells HIF-2a reporter, luciferase luminescence, overnight | inhibition, % at 18.8 µM | actives 0.72% (n = 360,000);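 active = inhibition of the luminescence signal of 40% or more relative to plate controls, in a single-dose primary screen at 18.75 µM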
# Peg3 prom inh-1 = Peg3 promoter activity inhibition | HeLa PEG-Prom luciferase reporter, luminescence, overnight | inhibition, % at 20 µM | actives 1.7% (n = 360,000) | AID 588405;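 active = inhibition of at least 50% at 20 µM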
# Peg3 prom inh-2 = confirmation of Peg3 promoter inhibitors | actives 84% (n = 1,300) | shares compounds with Peg3 prom inh-1 | inhibition, % at 20 µM | HeLa PEG-Prom luciferase reporter, luminescence, overnight;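 active = at 20 µM dose, 40% or more inhibition averaged across four replicates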
# CF NFkB conf = confirmation of cystic fibrosis induced NF-kB inhibitors; shares compounds with CF NFkB block; KKLEB CF airway cells, PAF-induced NF-kB-GFP fluorescence, overnight; inhibition, % at 5 µM; actives 64% (n = 1,300); in the data active = inhibition above about 40%;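 note: stimulus PAF is a Pseudomonas aeruginosa filtrate and not platelet activating factor; plate controls were DMSO wells with stimulus for no effect and unstimulated DMSO wells for full effect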
# Mdm2-MdmX confirm = Mdm2/MdmX (human) interaction inhibition, confirmed; shares compounds with HIF-2a block; SaOS-2 split-luciferase Mdm2/MdmX complementation, luminescence; inhibition, % at 8 µM; actives 99% (n = 740);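 active = mean inhibition of the luminescence signal across two replicates at or above 26 percent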
# Target sequence (O15151 whole entry, looked up): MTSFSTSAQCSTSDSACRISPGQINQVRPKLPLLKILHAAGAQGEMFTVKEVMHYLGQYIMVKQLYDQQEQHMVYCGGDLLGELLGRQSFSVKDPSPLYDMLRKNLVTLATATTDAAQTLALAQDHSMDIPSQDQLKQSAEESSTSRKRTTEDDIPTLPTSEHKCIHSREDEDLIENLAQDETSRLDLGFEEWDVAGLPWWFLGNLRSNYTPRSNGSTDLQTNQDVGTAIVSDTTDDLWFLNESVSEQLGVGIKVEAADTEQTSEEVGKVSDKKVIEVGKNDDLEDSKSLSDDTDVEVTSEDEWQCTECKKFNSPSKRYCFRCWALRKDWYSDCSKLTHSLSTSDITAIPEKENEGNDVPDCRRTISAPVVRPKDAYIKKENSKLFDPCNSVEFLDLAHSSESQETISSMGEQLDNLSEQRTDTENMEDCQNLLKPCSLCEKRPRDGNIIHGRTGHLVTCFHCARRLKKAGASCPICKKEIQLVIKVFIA
# Target sequence (Q00987 whole entry, looked up): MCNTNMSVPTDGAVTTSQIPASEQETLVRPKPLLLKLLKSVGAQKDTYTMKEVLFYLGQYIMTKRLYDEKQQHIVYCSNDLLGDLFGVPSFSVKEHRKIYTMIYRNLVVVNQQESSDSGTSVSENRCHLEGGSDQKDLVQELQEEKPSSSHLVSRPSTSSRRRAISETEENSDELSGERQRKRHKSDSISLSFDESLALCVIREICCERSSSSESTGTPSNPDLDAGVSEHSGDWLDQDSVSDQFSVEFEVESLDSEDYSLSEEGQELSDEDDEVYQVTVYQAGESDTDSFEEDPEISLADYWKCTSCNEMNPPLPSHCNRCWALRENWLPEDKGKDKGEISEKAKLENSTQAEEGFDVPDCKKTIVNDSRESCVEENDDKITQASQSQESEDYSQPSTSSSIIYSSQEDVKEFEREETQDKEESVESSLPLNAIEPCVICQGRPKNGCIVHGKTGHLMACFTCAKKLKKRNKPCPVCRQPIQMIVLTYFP
# HIF-2a inh conf = confirmation of HIF-2a inhibitors; shares compounds with HIF-2a block; 786-0 RCC cells, HIF-2a luciferase reporter luminescence, overnight; inhibition, % at 18.8 µM; actives 56% (n = 1,800);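 active = mean inhibition across four replicates of at least 40 percent at the single tested concentration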
# HIF-1a cs = counter-screen for HIF-2a inhibitors: HIF-1a inhibition in MiaPaCa-2 cells; actives 72% (n = 1,800); shares compounds with HIF-2a block; MiaPaCa-2 HIF-1a luciferase reporter, desferoxamine, overnight; inhibition, % at 18.8 µM;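 active = mean inhibition of the reporter signal across four replicates at the single tested dose of 50% or more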
# Starred values were filed as active, the others as inactive; . = no result given. This is a sample that favours compounds with a hit; in the whole collection about 3.1% have one here.
SMILES,KKLEB tox,CF NFkB block,TRAIL sens C8,PPC-1+TRAIL kill,HIF-2a block,Peg3 prom inh-1,Peg3 prom inh-2,HIF-2a inh conf,HIF-1a cs,others
FC(F)Sc1ccc(NC(=S)NC(c2ccccc2)c2ccccc2)cc1,-45,51*,-4,4,-11,53*,95*,.,.,CF NFkB conf=57*
C(=NNc1ccc2ccccc2n1)c1ccccn1,-52*,13,87*,.,69*,76*,78*,81*,-12,
Cc1ccc(S(=O)(=O)N2CC3=C(C2)C2CC2(C)C3)cc1 (configuration not stated),.,.,-11,.,2,.,.,.,.,
COC1=C(Br)C(=O)c2nc(C)ccc2C1=O,11,3,0,.,33,107*,100*,.,.,
CCOc1ccc(/C=C/C(=O)c2ccccc2)cc1OC,-12,0,21,21,-145,-203,.,.,.,
O=S(=O)(Nc1cccc2ncccc12)c1cccs1,8,46,17,11,65*,103*,97*,.,.,Mdm2-MdmX confirm=103*
Cc1cc(Cl)ccc1-c1nc(NC(C)C)nc2ccsc12,-8,4,0,.,16,9,.,.,.,
CCSc1nc2ccccc2n1C(=O)/C=C\c1ccc(OC)c(OC)c1,3,82*,36,19,86*,106*,94*,31,103*,Mdm2-MdmX confirm=102*
C=Cc1ccc(Cn2c(C)c(C(=O)NCc3ccc4c(c3)OCCO4)sc2=O)cc1,-24,-2,0,.,6,23,.,.,.,
COc1ccccc1C(=O)Nc1nc2ccccc2s1,-95*,-20,91*,.,86*,104*,95*,.,.,
CCOC(=O)Cn1c(-c2cccnc2)nc(-c2ccccc2)c1-c1ccccc1,-14,10,1,.,24,24,.,.,.,
COc1cc(NC(=O)CCc2c(C)noc2C)c(C(=O)O)cc1OC,4,1,-7,.,12,15,.,.,.,
Cc1ccc(C(=O)O/N=C(\N)c2ccccn2)cc1,-22,9,95*,.,62*,107*,77*,.,.,Mdm2-MdmX confirm=49*
CC1(C)OC(=O)C2=C(C[C@@H](CCc3ccccc3)O[C@@H]2c2ccc(Cl)cc2)O1,.,.,-11,.,-33,.,.,.,.,
CN(CCC#N)C(=O)COC(=O)c1ccccc1C(=O)c1ccc(Cl)c([N+](=O)[O-])c1,-28,76*,9,-3,43*,95*,33,0,68*,CF NFkB conf=97*
Cc1ccc(S(=O)(=O)/N=C(\CCl)N2CCOCC2)cc1,-14,58*,13,-2,24,58*,39,.,.,CF NFkB conf=70*
CN(C(=O)OC(C)(C)C)c1ccc(-c2nc3ccccc3s2)cc1,-81*,28,89*,.,88*,90*,92*,95*,99*,
CCN(C(=O)CSc1nc2n[nH]c(C)c2c(=N)n1-c1ccc(Cl)c(C)c1)c1cccc(C)c1,6,27,8,.,18,72*,49*,.,.,
O=[N+]([O-])c1ccc(S(=O)(=O)c2ccccc2)nc1,-88*,108*,32,.,75*,97*,97*,65*,79*,Mdm2-MdmX confirm=103*
COC(=O)c1cc(S(=O)(=O)NCCN2CCOCC2)cn1C,5,-13,7,.,6,16,.,.,.,
CC(=O)c1cccc(NS(=O)(=O)c2c(C(=O)N3CCOCC3)c(C)n(C)c2C)c1,4,-14,0,.,2,14,.,.,.,
COc1cccc(CN(C)C(=O)C(CCSC)NS(=O)(=O)c2ccc3c(c2)OCCO3)c1OC (configuration not stated),15,74*,20,.,7,56*,62*,.,.,CF NFkB conf=79*
O=S(=O)(Nc1cccc2cccnc12)c1ccccc1,-4,78*,24,.,58*,103*,99*,62*,-90,CF NFkB conf=109*;Mdm2-MdmX confirm=102*
CS(=O)(=O)c1ccc(-c2cn3cc(C(=O)O)ccc3n2)cc1,-7,-13,16,24,48*,65*,44*,46*,-20,
c1ccc(-c2nc3ccccc3o2)nc1,4,-19,5,3,-158,-177,.,.,.,
SMILES,KKLEB tox,CF NFkB block,TRAIL sens C8,PPC-1+TRAIL kill,HIF-2a block,Peg3 prom inh-1,Peg3 prom inh-2,HIF-2a inh conf,HIF-1a cs,others
CCCCCCCCCCCCCCC(O)C[N+](C)(CCO)CCO (configuration not stated),-34,55*,88*,.,73*,70*,73*,39,84*,CF NFkB conf=56*
COc1ccc(C(=O)CN2C(=O)c3ccccc3S2(=O)=O)cc1,-5,8,65*,38,88*,98*,84*,92*,92*,
COCCN(Cc1ccccc1)C(=O)C1CCN(C(=O)Nc2ccccc2)CC1,-2,0,0,.,-10,0,.,.,.,
O=C(C=Cc1ccccc1Cl)c1ccccc1,1,15,19,.,-96,3,.,.,.,
O=C(NC(Cc1cccc(F)c1)C(=O)O)C1CCCCC1 (configuration not stated),-3,15,-2,.,13,-6,.,.,.,
NC(=O)CC(NC(=O)Cc1cccc2ccccc12)c1ccc(NCCOc2ccccc2)c([N+](=O)[O-])c1 (configuration not stated),-19,-15,15,10,11,54*,27,.,.,
Cc1ccc(S(=O)(=O)Nc2cccc3cccnc23)c([N+](=O)[O-])c1,0,68*,24,.,57*,103*,95*,75*,-216,CF NFkB conf=108*;Mdm2-MdmX confirm=101*
COCCn1c(C)cc(C(=O)CSc2nnc3ccccn23)c1C,-7,7,16,18,44*,64*,54*,76*,49,
CC(C)c1ccc(/C=N/Nc2ccc(C(=O)O)cc2)cc1,1,15,15,39,81*,85*,67*,79*,40,

# Bioassay records from PubChem.
